Results: the supplement of paper PMC10849652
The full data set covers some 7,900 targets. This sample favours those with a hit. About 0.6% of all pairs of compound and target were hits.

Key:
Test in all cases: log2 fold change, soluble protein after heating vs DMSO (PISA); higher = thermal stabilisation; K562 cells, 10 uM, 30 min; active = over 0.2 and 3.5 SD of the protein, either way, in both replicates (recomputed)
[1] = compound: CS(=O)(=O)c1ccc(-c2cnc(N)c(C(=O)Nc3ccccc3)n2)cc1
Procedure, shortened: (§1)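 Soluble protein was defined as the supernatant after 21,000xg for 90 min. It came from K562 cells at 2×10^6 cells/mL given 10 μM compound for 30 min, heated in aliquots for 3 min across 48°C-58°C, pooled, and extracted in PBS with 0.5% NP-40 at 4°C, and was quantified by TMTpro 16plex LC-MS/MS with equalised channel sums. Thermal stability against control samples, from duplicates, is reported as log2 fold change.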

crizotinib = compound: C[C@@H](Oc1cc(-c2cnn(C3CCNCC3)c2)cnc1N)c1c(Cl)ccc(F)c1Cl [crizotinib]
Procedure, shortened: as §1

[2] = compound: C[C@@H]1COCCN1C2=NC(=NC(=C2)C3(CC3)S(=O)(=O)C)C4=C5C=CNC5=CC=C4
Procedure, shortened: as §1

[3] = compound: C[C@H](C1=CC=C(C=C1)C(=O)NC2=C3C=CNC3=NC=C2)N
Procedure, shortened: as §1

duvelisib = compound: C[C@H](Nc1ncnc2nc[nH]c12)c1cc2cccc(Cl)c2c(=O)n1-c1ccccc1 [duvelisib]
Procedure, shortened: as §1

gandotinib = compound: Cc1cc(Nc2cc(CN3CCOCC3)c3nc(C)c(Cc4ccc(Cl)cc4F)n3n2)n[nH]1 [gandotinib]
Procedure, shortened: as §1

tozasertib = compound: Cc1cc(Nc2cc(N3CCN(C)CC3)nc(Sc3ccc(NC(=O)C4CC4)cc3)n2)n[nH]1 [tozasertib]
Procedure, shortened: as §1

[4] = compound: Cc1cc(SCc2sc(-c3ccc(C(F)(F)F)cc3)nc2C)ccc1OCC(=O)O
Procedure, shortened: as §1

doramapimod = compound: Cc1ccc(-n2nc(C(C)(C)C)cc2NC(=O)Nc2ccc(OCCN3CCOCC3)c3ccccc23)cc1 [doramapimod]
Procedure, shortened: as §1

ispinesib = compound: Cc1ccc(C(=O)N(CCCN)[C@@H](c2nc3cc(Cl)ccc3c(=O)n2Cc2ccccc2)C(C)C)cc1 [ispinesib]
Procedure, shortened: as §1

Measured: log2 fold change

NSMCE2 (UniProt Q96MF7)
Sequence of UniProt Q96MF7 (Q96MF7 whole entry, looked up): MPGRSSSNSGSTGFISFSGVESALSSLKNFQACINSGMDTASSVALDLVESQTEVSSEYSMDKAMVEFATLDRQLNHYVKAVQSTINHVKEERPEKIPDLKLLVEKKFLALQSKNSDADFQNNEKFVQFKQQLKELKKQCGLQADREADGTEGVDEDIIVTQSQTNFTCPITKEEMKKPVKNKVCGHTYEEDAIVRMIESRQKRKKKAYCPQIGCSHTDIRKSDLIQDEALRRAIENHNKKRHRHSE
inactive: [1] 0.001 | crizotinib 0.051 | [2] -0.038 | [3] -0.024 | duvelisib -0.011 | gandotinib -0.131 | tozasertib 0.043 | [4] -0.042 | doramapimod 0.004 | ispinesib 0.044

MPHOSPH10 (UniProt O00566)
Sequence of UniProt O00566 (O00566 whole entry, looked up): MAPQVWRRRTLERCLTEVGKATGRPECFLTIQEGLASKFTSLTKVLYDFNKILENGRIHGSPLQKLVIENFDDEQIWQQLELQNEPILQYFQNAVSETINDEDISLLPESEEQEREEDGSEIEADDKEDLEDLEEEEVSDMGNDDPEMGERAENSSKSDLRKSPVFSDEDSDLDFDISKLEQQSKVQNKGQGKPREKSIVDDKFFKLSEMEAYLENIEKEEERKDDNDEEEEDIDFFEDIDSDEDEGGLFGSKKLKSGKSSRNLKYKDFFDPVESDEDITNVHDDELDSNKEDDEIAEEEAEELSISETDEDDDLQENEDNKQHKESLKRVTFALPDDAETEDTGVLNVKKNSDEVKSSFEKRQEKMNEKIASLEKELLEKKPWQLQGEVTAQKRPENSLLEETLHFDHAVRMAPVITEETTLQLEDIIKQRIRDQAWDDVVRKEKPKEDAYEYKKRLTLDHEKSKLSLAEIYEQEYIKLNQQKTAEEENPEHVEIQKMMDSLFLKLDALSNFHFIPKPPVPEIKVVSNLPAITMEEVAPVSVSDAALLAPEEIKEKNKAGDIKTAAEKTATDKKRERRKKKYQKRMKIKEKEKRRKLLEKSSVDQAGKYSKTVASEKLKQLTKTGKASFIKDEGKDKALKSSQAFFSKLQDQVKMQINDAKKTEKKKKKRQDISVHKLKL
inactive: [1] -0.083 | crizotinib 0.026 | [2] -0.25 | [3] 0.353 | duvelisib -0.047 | gandotinib 0.189 | tozasertib 0.016 | [4] -0.046 | doramapimod 0.049 | ispinesib -0.023

MRPS18B (UniProt Q9Y676)
active: ispinesib -0.397
inactive: [1] -0.187 | crizotinib -0.047 | [2] 0.075 | [3] 0.145 | duvelisib 0.006 | gandotinib -0.028 | tozasertib 0.016 | [4] 0.157 | doramapimod 0.029

OSBP (UniProt P22059)
active: ispinesib 0.216
inactive: [1] -0.015 | crizotinib 0.057 | [2] 0.025 | [3] -0.043 | duvelisib 0.074 | gandotinib -0.025 | tozasertib -0.009 | [4] 0.016 | doramapimod -0.028

NDUFA4 (UniProt O00483)
Sequence of UniProt O00483 (O00483 whole entry, looked up): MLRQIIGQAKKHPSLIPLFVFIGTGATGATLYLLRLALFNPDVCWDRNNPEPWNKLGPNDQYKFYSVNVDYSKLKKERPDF
inactive: [1] -0.045 | crizotinib 0.138 | [2] 0.162 | [3] -0.055 | duvelisib 0.142 | gandotinib -0.099 | tozasertib 0.025 | [4] 0.022 | doramapimod 0.034 | ispinesib 0.204

NEU3 isoform 2 (UniProt Q9UQ49)
inactive: [1] 0.062

NFX1 (UniProt Q12986)
inactive: [1] -0.024 | crizotinib -0.232 | [2] -0.315 | [3] 0.09 | duvelisib 0.172 | gandotinib 0.21 | tozasertib -0.008 | [4] -0.164 | doramapimod 0.293 | ispinesib -0.202

NOP58 (UniProt Q9Y2X3)
inactive: [1] 0.006 | crizotinib 0.047 | [2] -0.061 | [3] 0.242 | duvelisib 0.004 | gandotinib 0.121 | tozasertib 0.025 | [4] -0.001 | doramapimod 0.098 | ispinesib 0.103

NFATC3 (UniProt Q12968)
Sequence of UniProt Q12968 (Q12968 whole entry, looked up): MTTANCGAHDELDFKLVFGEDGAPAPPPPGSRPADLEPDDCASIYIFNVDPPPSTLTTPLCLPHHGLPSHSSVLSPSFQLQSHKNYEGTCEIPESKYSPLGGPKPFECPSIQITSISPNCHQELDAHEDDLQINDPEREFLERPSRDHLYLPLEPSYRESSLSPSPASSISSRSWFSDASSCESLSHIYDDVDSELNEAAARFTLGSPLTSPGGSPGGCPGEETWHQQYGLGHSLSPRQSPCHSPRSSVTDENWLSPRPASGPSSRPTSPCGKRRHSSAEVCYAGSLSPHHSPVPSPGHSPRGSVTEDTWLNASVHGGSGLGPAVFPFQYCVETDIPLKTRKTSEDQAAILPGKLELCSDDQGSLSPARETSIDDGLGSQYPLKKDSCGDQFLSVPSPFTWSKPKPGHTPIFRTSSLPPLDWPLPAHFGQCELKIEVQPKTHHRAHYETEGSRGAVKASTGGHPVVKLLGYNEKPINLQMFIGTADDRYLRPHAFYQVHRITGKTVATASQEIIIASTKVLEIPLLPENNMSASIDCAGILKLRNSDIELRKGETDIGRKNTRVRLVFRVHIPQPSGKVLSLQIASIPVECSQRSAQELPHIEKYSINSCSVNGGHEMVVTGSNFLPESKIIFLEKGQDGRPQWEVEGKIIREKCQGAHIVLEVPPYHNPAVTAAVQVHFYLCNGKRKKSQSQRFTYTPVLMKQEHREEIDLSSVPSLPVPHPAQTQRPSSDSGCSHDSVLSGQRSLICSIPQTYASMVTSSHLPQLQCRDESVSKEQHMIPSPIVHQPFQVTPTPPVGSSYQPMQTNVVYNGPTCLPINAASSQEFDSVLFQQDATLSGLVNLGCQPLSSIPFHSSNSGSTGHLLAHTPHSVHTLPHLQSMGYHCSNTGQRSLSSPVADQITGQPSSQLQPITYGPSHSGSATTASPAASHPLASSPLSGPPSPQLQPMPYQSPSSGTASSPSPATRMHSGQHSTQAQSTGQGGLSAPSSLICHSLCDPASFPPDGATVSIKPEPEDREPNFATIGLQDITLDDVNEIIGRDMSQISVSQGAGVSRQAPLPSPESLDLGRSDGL
inactive: [1] -0.06 | crizotinib -0.179 | [2] 0.014 | [3] -0.04 | duvelisib -0.012 | gandotinib -0.161 | tozasertib -0.039 | [4] 0.091 | doramapimod 0.066 | ispinesib 0.256

MRPL34 (UniProt Q9BQ48)
inactive: [1] -0.004 | crizotinib -0.045 | [2] 0.077 | [3] 0.179 | duvelisib -0.079 | gandotinib 0.164 | tozasertib -0.002 | [4] 0.051 | doramapimod 0.152 | ispinesib -0.284

MYH11 isoform 2 (UniProt P35749)
inactive: [1] -0.026 | crizotinib -0.025 | [2] 0.01 | [3] -0.078 | duvelisib 0 | gandotinib 0.014 | tozasertib -0.032 | [4] 0.009 | doramapimod 0.057 | ispinesib -0.012

MINK1 (UniProt Q8N4C8)
Sequence of UniProt Q8N4C8 (Q8N4C8 whole entry, looked up): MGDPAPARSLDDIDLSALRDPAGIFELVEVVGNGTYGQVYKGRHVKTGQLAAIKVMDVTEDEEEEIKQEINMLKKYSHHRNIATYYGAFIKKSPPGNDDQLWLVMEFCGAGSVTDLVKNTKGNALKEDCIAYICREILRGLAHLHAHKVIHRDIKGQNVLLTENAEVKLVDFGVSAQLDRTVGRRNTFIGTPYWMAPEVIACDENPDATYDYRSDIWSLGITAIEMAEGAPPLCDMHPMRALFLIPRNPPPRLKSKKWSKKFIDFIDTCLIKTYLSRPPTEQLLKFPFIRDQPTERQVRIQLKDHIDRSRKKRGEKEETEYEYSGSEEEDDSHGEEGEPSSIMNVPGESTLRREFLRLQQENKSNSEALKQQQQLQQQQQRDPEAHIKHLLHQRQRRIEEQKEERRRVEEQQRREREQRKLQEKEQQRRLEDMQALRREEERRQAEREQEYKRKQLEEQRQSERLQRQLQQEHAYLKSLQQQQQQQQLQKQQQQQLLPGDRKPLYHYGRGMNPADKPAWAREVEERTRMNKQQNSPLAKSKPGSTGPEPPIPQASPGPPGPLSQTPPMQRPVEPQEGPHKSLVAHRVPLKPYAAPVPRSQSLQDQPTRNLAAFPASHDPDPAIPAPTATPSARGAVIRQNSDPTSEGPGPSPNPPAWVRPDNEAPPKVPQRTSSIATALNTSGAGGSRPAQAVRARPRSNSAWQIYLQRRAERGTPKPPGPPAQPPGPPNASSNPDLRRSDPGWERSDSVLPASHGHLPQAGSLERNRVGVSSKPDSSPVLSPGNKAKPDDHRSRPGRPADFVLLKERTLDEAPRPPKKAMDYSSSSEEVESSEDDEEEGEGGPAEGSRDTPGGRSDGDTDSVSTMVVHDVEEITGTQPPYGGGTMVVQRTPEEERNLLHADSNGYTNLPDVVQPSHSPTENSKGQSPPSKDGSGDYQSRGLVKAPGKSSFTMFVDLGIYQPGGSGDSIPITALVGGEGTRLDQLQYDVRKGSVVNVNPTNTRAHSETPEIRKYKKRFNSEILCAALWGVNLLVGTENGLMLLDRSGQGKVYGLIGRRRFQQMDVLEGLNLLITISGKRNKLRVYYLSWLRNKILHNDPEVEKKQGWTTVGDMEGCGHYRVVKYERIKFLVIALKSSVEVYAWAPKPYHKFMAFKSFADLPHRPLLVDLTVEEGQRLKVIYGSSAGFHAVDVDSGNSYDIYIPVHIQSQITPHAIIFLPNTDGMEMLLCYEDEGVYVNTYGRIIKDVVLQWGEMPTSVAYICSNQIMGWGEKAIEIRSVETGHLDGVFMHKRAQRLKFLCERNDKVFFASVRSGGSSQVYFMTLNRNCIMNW
inactive: [1] 0.032 | crizotinib -0.207 | [2] -0.038 | [3] -0.067 | duvelisib 0.022 | gandotinib -0.024 | tozasertib -0.149 | [4] 0.073 | doramapimod -0.035 | ispinesib -0.032

NMNAT1 (UniProt Q9HAN9)
Sequence of UniProt Q9HAN9 (Q9HAN9 whole entry, looked up): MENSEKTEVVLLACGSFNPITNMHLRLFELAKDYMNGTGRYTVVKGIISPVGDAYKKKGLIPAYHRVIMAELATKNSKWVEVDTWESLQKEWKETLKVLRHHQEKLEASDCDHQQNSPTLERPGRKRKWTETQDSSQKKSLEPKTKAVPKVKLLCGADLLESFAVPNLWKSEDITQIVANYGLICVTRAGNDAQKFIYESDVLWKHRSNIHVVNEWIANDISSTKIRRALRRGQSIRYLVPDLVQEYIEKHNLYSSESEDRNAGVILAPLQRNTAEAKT
inactive: [1] -0.053 | crizotinib -0.016 | [2] -0.435 | [3] 0.164 | duvelisib -0.046 | gandotinib 0.132 | tozasertib 0.024 | [4] -0.056 | doramapimod 0.296 | ispinesib -0.212

OXR1 (UniProt Q8N573)
Sequence of UniProt Q8N573 (Q8N573 whole entry, looked up): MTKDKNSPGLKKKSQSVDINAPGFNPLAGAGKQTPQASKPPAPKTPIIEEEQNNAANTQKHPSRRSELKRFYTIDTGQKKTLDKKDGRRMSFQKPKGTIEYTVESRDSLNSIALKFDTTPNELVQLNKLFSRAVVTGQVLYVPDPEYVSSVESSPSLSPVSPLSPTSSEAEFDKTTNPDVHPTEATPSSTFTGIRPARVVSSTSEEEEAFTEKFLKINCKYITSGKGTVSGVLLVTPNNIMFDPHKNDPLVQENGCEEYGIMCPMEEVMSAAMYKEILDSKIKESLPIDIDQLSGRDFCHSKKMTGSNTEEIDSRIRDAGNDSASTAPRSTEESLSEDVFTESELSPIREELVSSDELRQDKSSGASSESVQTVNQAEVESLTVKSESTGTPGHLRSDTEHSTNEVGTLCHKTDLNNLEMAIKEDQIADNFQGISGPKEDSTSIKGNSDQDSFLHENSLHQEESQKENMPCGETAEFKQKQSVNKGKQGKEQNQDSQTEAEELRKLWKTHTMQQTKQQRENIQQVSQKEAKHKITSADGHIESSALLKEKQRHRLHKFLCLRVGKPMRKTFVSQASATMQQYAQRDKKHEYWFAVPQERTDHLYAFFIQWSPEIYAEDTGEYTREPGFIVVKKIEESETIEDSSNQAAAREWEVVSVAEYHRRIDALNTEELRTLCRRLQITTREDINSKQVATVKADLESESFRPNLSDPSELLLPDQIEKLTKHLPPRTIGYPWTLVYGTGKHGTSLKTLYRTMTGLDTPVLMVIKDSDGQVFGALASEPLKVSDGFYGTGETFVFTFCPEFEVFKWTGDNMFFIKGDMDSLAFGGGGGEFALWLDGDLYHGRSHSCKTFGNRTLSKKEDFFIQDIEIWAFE
inactive: [1] 0.02 | crizotinib -0.074 | [2] 0.014 | [3] -0.048 | duvelisib 0.063 | gandotinib 0 | tozasertib 0.021 | [4] -0.011 | doramapimod 0.001 | ispinesib -0.095

NAA38 isoform 2 (UniProt Q9BRA0)
Sequence of UniProt Q9BRA0 (Q9BRA0 whole entry, looked up): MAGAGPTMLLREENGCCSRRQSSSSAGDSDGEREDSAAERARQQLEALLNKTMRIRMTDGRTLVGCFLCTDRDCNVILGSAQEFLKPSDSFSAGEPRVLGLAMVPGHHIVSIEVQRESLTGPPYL
inactive: [1] 0.012 | crizotinib -0.052 | [2] 0.099 | [3] 0.018 | duvelisib 0.124 | gandotinib -0.004 | tozasertib -0.013 | [4] 0.015 | doramapimod -0.02 | ispinesib -0.064

NIPSNAP2 (UniProt O75323)
Sequence of UniProt O75323 (O75323 whole entry, looked up): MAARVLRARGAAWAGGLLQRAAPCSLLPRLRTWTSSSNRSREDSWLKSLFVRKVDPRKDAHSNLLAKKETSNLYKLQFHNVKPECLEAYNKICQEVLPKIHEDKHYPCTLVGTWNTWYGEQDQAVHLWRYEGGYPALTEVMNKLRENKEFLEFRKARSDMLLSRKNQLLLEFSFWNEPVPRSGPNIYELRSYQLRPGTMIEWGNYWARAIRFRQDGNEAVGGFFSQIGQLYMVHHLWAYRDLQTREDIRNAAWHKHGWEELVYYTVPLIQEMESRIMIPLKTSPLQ
inactive: [1] -0.014 | crizotinib 0.083 | [2] 0.068 | [3] -0.041 | duvelisib 0.019 | gandotinib 0.057 | tozasertib -0.084 | [4] 0.105 | doramapimod -0.106 | ispinesib 0.162
